In PubChem BioAssay AID504621 (Broad Institute, 2011):
Values joined by “and” are separate entries in the source; they are usually repeats but may differ in a detail not shown here. Identical values can stand only once. In all, about 310,000 compounds went through this assay and about 970 (0.31%) were called active.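 Rule for the calls: active = every replicate shows inhibition above about 80%, whatever the replicate mean (limit read from the data); inconclusive = mean inhibition reaches the set limit but some replicate falls short; inactive = the rest.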 The list comes from a sample in which actives are over-represented; it also holds similar structures and randomly drawn compounds.

Assay: reduced ATP signal of yeast carrying P. falciparum Hsp90 – S. cerevisiae, BacTiter-Glo luminescence, single point, set 2, antimalarial PfHsp90 inhibitor project, primary screen (AID 504621);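 note: yeast relying on Plasmodium falciparum Hsp90 in place of its own; 0% = DMSO neutral controls and 100% = 20 µM radicicol positive controls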
Details: S. cerevisiae expressing PfHsp90, growth, 48 h, at 9.4 µM, hits give high values, yeast lacking PDR1 and PDR3 efflux regulators

Row | Structure (SMILES) | inhibition
1 | Oc1ccccc1C1=NN(c2ccccc2)C(c2ccccc2)C1 (stereo unspecified) | 106% (active)
2 | FC(F)(F)c1ccc(-c2cccc3c2C2CC3CCN2Cc2ccccc2)cc1 (stereo unspecified) | 6.57% (inactive)
3 | COc1cc(/C=C/c2ccc(/C=C/c3cc(OC)c(OC)c(OC)c3)cc2)cc(OC)c1OC | -3.68% (inactive)
4 | CCN1/C(=C\c2ccc3ccccc3[n+]2CC)Sc2cc(C)ccc21 | 87.5% (active)
5 | O=C(Nc1c(Br)cc2c(c1Br)Cc1cc([N+](=O)[O-])ccc1-2)C(Cl)Cl | -28.5% (inactive)
6 | OCc1ccc(OCCCOc2cccc3cccnc23)cc1 | 24.6% (inactive)
7 | O=C(c1ccccc1)N1N=C(c2ccccc2O)CC1c1ccc(Br)cc1 (stereo unspecified) | -6.75% (inactive)
8 | O=[N+]([O-])c1ccc(NS(=O)(=O)c2ccccc2)c(Cl)c1 | -12% (inactive)
9 | COc1ccc(Nc2ccc3ccccc3c2)cc1 | -39% (inactive)
10 | O=C(NNC(=O)c1ccccc1O)c1ccccc1O | -9.27% (inactive)
11 | O=C(Nc1ccccc1)c1ccco1 | 1.65% (inactive)
12 | COC(=O)CC(CC(=O)OC)n1cccc1 | 10.4% (inactive)
13 | Cc1cc([N+](=O)[O-])ccc1NS(=O)(=O)c1ccccc1 | -35.7% (inactive)
14 | CCCCN1CC(COc2ccccc2)Oc2cccc(F)c2S1(=O)=O (stereo unspecified) | -1.66% (inactive)
15 | CC(C)OC(=O)c1ccc(NCc2cc(O)ccc2O)cc1Cl | 121% (active)
16 | O=C(c1ccc(-c2ccccc2)cc1)C1CCCN(C(=O)c2cncs2)C1 (stereo unspecified) | 90.2% (active)
17 | CN(C)S(=O)(=O)Oc1ccccc1C(=O)Nc1ccccc1Cl | 15.5% (inactive)
18 | O=c1nc2s/c(=C\c3ccco3)c(=O)n2nc1Cc1ccccc1 | 109% (active)
19 | CC(C)C[C@H]1CN([C@@H](CC(C)C)CN2CCC[C@@H]2CN2C(=O)C(=O)NC[C@@H]2Cc2ccccc2)C(=O)C(=O)N1CCc1ccccc1 | 1.81% (inactive)
20 | O=C(NN=Cc1ccc([N+](=O)[O-])cc1)C1CC1 | -9.96% (inactive)
21 | COc1ccc(Cn2cc(CN3CCS(=O)(=O)N(Cc4ccc(-c5cccc(Cl)c5)cc4)C(C)C3=O)nn2)cc1 (stereo unspecified) | -24.7% (inactive)
22 | O=C(CC1SCCNC1=O)Nc1ccc(Cl)c(Cl)c1 (stereo unspecified) | 15% (inactive)
23 | COc1cccc2oc(CCc3ccccc3)cc(=O)c12 | 8.03% (inactive)

Row | Structure (SMILES) | inhibition
24 | NC(=O)C1CCN(C(=O)c2cc(S(=O)(=O)N3CCN(c4ccccc4)CC3)ccc2Cl)CC1 | -2.95% (inactive)
25 | NS(=O)(=O)c1ccc(CCNC(=O)c2ccc(Cl)c(S(=O)(=O)N3CCCCCC3)c2)cc1 | -11.9% (inactive)
26 | COc1ccc(C(=O)/C=C/c2ccc(-c3ccccc3)cc2)cc1CSCC(=O)O | 105% (active)
27 | CSCCC(NC(=O)COc1ccccc1)C(=O)N1CCN(c2cccc(C(F)(F)F)c2)CC1 (stereo unspecified) | 46.4% (inactive)
28 | O=C(Nc1ccn(CCCNCc2ccc3[nH]ccc3c2)c(=O)n1)OCc1ccccc1 | -7.16% (inactive)
29 | O=C(CC(O)(C(F)(F)F)C(F)(F)F)Nc1ccc(Cl)c(Cl)c1 | 123% (active)
30 | CC(C)(C)c1cc(C(=O)N/N=C/c2ccc([N+](=O)[O-])s2)n[nH]1 | -5.37% (inactive)
31 | O=S(=O)(NC1CC1)c1ccc(Cl)cc1 | -7.47% (inactive)
32 | CC[C@]12c3[nH]c4ccc(OC)cc4c3CCN1C(=O)C(CC(=O)NCc1ccco1)C[C@@H]2C(=O)N1CCN(C(=O)C2CC2)CC1 (stereo partly specified) | 0.556% (inactive)
33 | OCC1(CO)CC2(C1)CC(CO)(CO)C2 | 6.26% (inactive)
34 | O=C1C=C(c2ccc(Cl)cc2)C(=O)N1Nc1ccccc1 | 134% (active)
35 | CC(=O)Oc1ccc(OC(C)=O)c2c1C1C=CC2CC1 | -4.99% (inactive)
36 | O=C(OC12CC3CC(CC(C3)C1)C2)c1ccc(NCc2cc(O)ccc2O)cc1 | 124% (active)
37 | Oc1ccc(Br)cc1/C=N/Nc1ccccn1 | 107% (active)
38 | Cc1ccc(C)c(N2CCN(C(=O)CCc3nc(-c4cccc(C(F)(F)F)c4)no3)CC2)c1 | -1.63% (inactive)
39 | COC(=O)c1ccc(NCc2cc(O)ccc2O)cc1 | 30.3% (inactive)
40 | O=C(NN=Cc1ccccc1O)NN=Cc1ccccc1O | 15.3% (inactive)
41 | Cc1ccccc1NCC(=O)N/N=C\c1ccc([N+](=O)[O-])s1 | -6.37% (inactive)
42 | COc1ccc(CNCCCNCc2ccc(OC)c(OC)c2)cc1OC | -32.5% (inactive)
43 | CSc1ncc(Cl)c(C(=O)Nc2cc(C)ccc2C)n1 | 7.23% (inactive)
44 | O=C(Nc1ccc(Cl)cc1)Nc1nnc(/C=C/c2ccccc2)s1 | 8.47% (inactive)
45 | COc1ccc(/C=C2/CCCc3ccccc3C2=O)cc1 | 17.4% (inactive)
46 | COc1ccc(C(CNC(=O)c2cccc(S(=O)(=O)Nc3ccc(Br)cc3)c2)N(C)C)cc1 (stereo unspecified) | 3.14% (inactive)

Row | Structure (SMILES) | inhibition
47 | CCN(/N=C/c1ccc(N(C)C)cc1)c1nc2ccccc2[nH]1 | 24% (inactive)
48 | COc1cccc(/C=N/Nc2cc(C)nc(-c3ccccc3O)n2)c1O | -15.4% (inactive)
49 | Cc1ccc(/C=N/NC(=O)c2cc3ccccc3cc2O)o1 | -3.13% (inactive)
50 | CC(C)(C)OC(=O)N(Cc1ccccc1)Cc1ccc(OCc2cccc(NC(=O)c3ccccc3)c2)cc1 | 25% (inactive)
51 | C=CCNC(=S)N1CCN(CCN=Cc2c(C)[nH]n(-c3ccc([N+](=O)[O-])cc3)c2=O)CC1 | -11.1% (inactive)
52 | Cc1cccc(C=CC(=O)c2ccc(Cl)cc2)c1 | 5.15% (inactive)
53 | CCCCNC(=O)C(C)N(CCN(C)C)C(=O)CCCCCN1C(=O)NC(c2ccc(Cl)cc2)C(C(=O)OCc2ccccc2)=C1C (stereo unspecified) | -0.725% (inactive)
54 | Cc1[nH]n(-c2ccc([N+](=O)[O-])cc2)c(=O)c1C=NCCN1CCN(C(=O)c2ccccc2F)CC1 | 86.9% (active)
55 | O=S(=O)(NC1CCCCC1N1CCCCC1)c1ccc(Cl)cc1 (stereo unspecified) | -25% (inactive)
56 | O=C(Nc1ccccc1)Oc1cccc2cccnc12 | 104% (active)
57 | COC(=O)c1ccc(COc2ccc(/C=C/C(=O)c3ccc(OC)c(CSCC(=O)O)c3)cc2OC)cc1 | 1.15% (inactive)
58 | COc1cc(/C=N/O)cc(Br)c1OS(=O)(=O)c1ccc(C)cc1 | -10.1% (inactive)
59 | Cc1cccc(NC(=S)N2CCC(C(=O)c3ccc(F)cc3)CC2)c1 | -3.65% (inactive)
60 | CCCCCCCCCCOC(=O)Cn1c(COc2ccc(C)cc2)[n+](C)c2ccccc21 | 110% (active)
61 | CCN1C[C@@H]2[C@@H]3C(=O)N(C)C(=O)[C@@H]3[C@](C)(C1=O)N2C(=O)c1ccccc1 | -20.8% (inactive)
62 | CC1(C)C2CCC1(C)C(OC(=O)c1ccc(O)cc1)C2 (stereo unspecified) | 11.7% (inactive)
63 | O=S1(=O)CCOC[C@H](Cc2ccccc2)N1Cc1ccccc1Br | 10.2% (inactive)
64 | CCN(CC)S(=O)(=O)c1ccc(N2CCCC2)c(NC(=O)c2ccc([N+](=O)[O-])o2)c1 | 7.78% (inactive)
65 | O=C(C[C@H]1C/C=C\C[C@@H](NC(=O)OCC2c3ccccc3-c3ccccc32)C(=O)O[C@@H](c2ccccc2)CNC1=O)N[C@H](CO)Cc1ccccc1 | -13.9% (inactive)
66 | CCN(CC)CCCC(C)n1c2nc(=O)[nH]c(=O)c-2nc2cc(Cl)ccc21 (stereo unspecified) | -9.23% (inactive)
67 | O=C(CSc1ccc(-c2ccccn2)nn1)Nc1ccccc1 | 119% (active)
68 | O=C(CCC(=O)OCc1ccc(Cl)cc1)Nc1ccccc1 | -21.6% (inactive)
69 | CN(CCc1ccccc1)C(=O)c1cccc(NC(=O)Cc2cccc(NC(=O)C3CCCN(C(=O)CCc4ccccc4)C3)c2)c1 (stereo unspecified) | -1.39% (inactive)

Row | Structure (SMILES) | inhibition
70 | CCOC(=O)CCC(NC(=O)c1ccc(CNc2nc3cc(C(F)(F)F)ccc3nc2C(=O)OCC)cc1)C(=O)OCC (stereo unspecified) | -2.78% (inactive)
71 | CC(=O)Oc1ccccc1C1=NN(C(C)=O)C(c2ccccc2)C1 (stereo unspecified) | 6.42% (inactive)
72 | O=C(Cn1c[n+](CC(=O)c2ccc([N+](=O)[O-])cc2)cn1)c1ccc([N+](=O)[O-])cc1 | -20.5% (inactive) and -1.84% (inactive)
73 | c1ccc(C(=NNc2nc3ccccc3s2)c2ccccn2)cc1 | 108% (active)
74 | CCOc1ccc(S(=O)(=O)N2CCN(C(=O)c3oc4ccccc4c3C)CC2)cc1 | -16.3% (inactive)
75 | COc1ccc(CNCCCn2cnc3c(OCc4ccccc4)ncnc32)cc1 | 21.9% (inactive)
76 | CCOC(=O)c1ccc(N2C(=O)CC(N3CCN(C(=O)c4ccccc4)CC3)C2=O)cc1 (stereo unspecified) | 18.7% (inactive)
77 | Cc1nc2nc(SCC(=O)NCc3ccco3)nn2c(C)c1Cc1ccccc1 | -0.223% (inactive)
78 | Cc1cccnc1NC(=O)c1cccc(S(=O)(=O)N2CCN(c3ccc(F)cc3)CC2)c1 | -4.19% (inactive)
79 | COc1cccc(CNC(=O)CCCC(=O)Nc2cccc([N+](=O)[O-])c2)c1 | -1.23% (inactive)
80 | O=C1OCC2=C1C(c1ccc(Cl)cc1)c1cc3c(cc1O2)OCO3 (stereo unspecified) | -15.7% (inactive)
81 | O=C1/C(=C\c2ccc([N+](=O)[O-])cc2)CS(=O)(=O)C/C1=C/c1ccc([N+](=O)[O-])cc1 | 104% (active)
82 | Cc1cc(-c2n[nH]c(=S)n2/N=C/C(Br)=C/c2ccccc2)n[nH]1 | 109% (active)
83 | COc1ccc(/C=C/C(=O)c2ccc(NS(=O)(=O)c3ccc(C)cc3)cc2)cc1O | -4.81% (inactive)
84 | Oc1ccc(-c2nc3ccccc3nc2-c2ccc(O)cc2O)c(O)c1 | 6.66% (inactive)
85 | O=C(CCNC(=O)c1ccccc1)Nc1nc2ccccc2s1 | -3.35% (inactive)
86 | CCS(=O)(=O)Nc1cccc(-c2cc(-c3ccccc3)c3cc(C)ccc3n2)c1 | 102% (active)
87 | CCOc1ccc(NC(=O)c2nc(SCC)ncc2Cl)cc1 | 15.7% (inactive)
88 | CCc1ccc(C(=O)C(C)OC(=O)CN2C(=O)NC3(CCCC3)C2=O)cc1 (stereo unspecified) | -1.32% (inactive)
89 | Cc1ccc2nc(-c3ccncc3)cc(C(=O)Nc3ccncc3)c2c1 | -8.61% (inactive)
90 | O=C(Nc1ccc2ccccc2c1[N+](=O)[O-])c1ccccc1 | -14.2% (inactive)
91 | COc1ccc(OCc2cn3c(C)cc(C)nc3n2)cc1 | -13.7% (inactive)
